In experiment [1] the test system is Wnt5a (protein binding on small-molecule microarray). The experiment is described as follows: small molecules binding Wnt5a protein – biophysical, small-molecule microarray, 635/667 nm fluorescence, primary screen (AID 1142).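 Also: fluorescence read at 667 nm with signal to noise per printed feature.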 Conditions: 635 nm fluorescence, higher = more signal.
Experiment [2] in a line: ATP-based viability of Huh7 replicon cells – cell-based, CellTiter-Glo luminescence, basal, 48 h, cytotoxicity control for HCV replication inhibitor project, primary screen (AID 1143).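 Also: Huh7 hepatoma cells carrying a hepatitis C replication reporter with no stimulus; test concentration not given here.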 Conditions: higher = more signal, called active from +8 up or from −8 down. On the technique in general: Replicon systems follow genome replication, usually without infectious particles.
Experiment [3] is described as follows: Pseudomonas biofilm growth suppression – PAO1 strain, BacTiter-Glo luminescence, LB-PBS, primary screen (AID 1144). Conditions: P. aeruginosa PAO1 biofilm, 12 h, higher = more signal.
Experiment [4] can be described thus: basal CRE-LacZ reporter activity in PC12 – cell-based, unstimulated, primary screen (AID 1145). Particulars: no forskolin, luminescence, 4.5 h, higher = more signal, called active from +8 up or from −8 down.
A short description of experiment [5]: forskolin-driven CRE-LacZ activity in PC12 – cell-based, CRE-LacZ reporter, forskolin-stimulated, primary screen (AID 1146).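 Also: PC12 cells with 6xCRE LacZ reporter stimulated by forskolin 10 µM; beta-galactosidase reporter signal reflecting CREB driven transcription.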 Particulars: luminescence, 4.5 h, higher = more signal, called active from +8 up or from −8 down.
The target in experiment [6] is Streptavidin (Streptomyces avidinii) (UniProt P22629). The experiment is described as follows: compounds binding control protein streptavidin – biophysical, small-molecule microarray, 635/667 nm fluorescence, artefact control for SMM compound annotation, primary screen (AID 1147).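 Also: signal reflects streptavidin binding to arrayed compounds as a control protein.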 Conditions: higher = more signal.
A short description of experiment [7]: probe aInhba binding on compound microarray – biochemical, small-molecule microarray, 635/667 nm fluorescence, primary screen (AID 1148).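 Also: score merges 667nm spot fluorescence with signal-to-noise for antibody binding to printed compounds.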 Conditions: higher = more signal.
For experiment [8], the target named is Torsin-1A (Homo sapiens) (UniProt O14656). The experiment is described as follows: TOR1A wild-type binding on microarray – cell lysate, small-molecule microarray, lysate, 635/667 nm, primary screen (AID 1149). Particulars: COS7 hTOR1A-WT lysate, 635 nm fluorescence, higher = more signal.
Experiment [9] has the same target. The experiment is described as follows: torsin A mutant lysate binding on microarrays – cell lysate, small-molecule microarray, COS7 lysate, 635/667 nm fluorescence, primary screen (AID 1150).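 Also: score pools 667 nm emission and signal to noise measuring lysate protein binding.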 Particulars: COS7 hTOR1A mutant lysate, 635 nm fluorescence, higher = more signal.
Experiment [10] deals with Sonic hedgehog protein (Shh). The experiment is described as follows: Sonic hedgehog microarray binding compounds – biochemical, small-molecule microarray, 635/667 nm fluorescence, primary screen (AID 1151).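 Also: Shh protein binding to compounds spotted on small-molecule microarray slides; score combines spot fluorescence intensity with signal-to-noise across triplicate slides.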 Particulars: 635 nm fluorescence, higher = more signal.
A short description of experiment [11]: optical density shifts of acrAB sulA E. coli – strain DRC41, OD650, 48 h, E. coli filamentation inducer project, primary screen (AID 1152).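 Also: E. coli MC1000 strain DRC41 lacking acrAB efflux pump and sulA.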 Conditions: higher = more signal, called active from +8 up or from −8 down.
A short description of experiment [12]: probe aLefty1 binding on compound microarray – biochemical, small-molecule microarray, 635/667 nm fluorescence, primary screen (AID 1153).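 Also: score merges spot fluorescence with signal-to-noise ratio from the scanned slide images.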 Particulars: higher = more signal.
The nature of experiment [13]: plasmodial surface anion channel blockers, osmotic lysis – cell-based, P. falciparum Indochina, OD700, 1 h, primary screen (AID 1154). Particulars: P. falciparum Indochina infected RBC osmotic lysis, higher = more signal, called active from +8 up or from −8 down.
Experiment [14] in a line: plasmodial surface anion channel blockers, osmotic lysis – cell-based, P. falciparum Indochina, OD700, 2 h, primary screen (AID 1155).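 Also: lysis reports solute entry through the parasite surface anion channel PSAC.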 Particulars: P. falciparum Indochina infected erythrocytes, higher = more signal, called active from +8 up or from −8 down.
Experiment [15] is described as follows: changes in parasitized red cell lysis, either direction – P. falciparum Indochina, OD700, 3 h, PSAC antagonist project, primary screen (AID 1156). Particulars: P. falciparum-infected erythrocytes, osmotic lysis, higher = more signal, called active from +8 up or from −8 down.
A short description of experiment [16]: plasmodial surface anion channel blockers, osmotic lysis – cell-based, P. falciparum Indochina, OD700, 18 h, primary screen (AID 1157). Conditions: P. falciparum Indochina infected erythrocytes, osmotic lysis OD700, 18 h; higher = more signal, called active from +8 up or from −8 down.
A short description of experiment [17]: S6 kinase pathway phospho-S6 level changes – cell-based, A549, cytoblot, luminescence, serum-stimulated, primary screen (AID 1158).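 Also: serum-stimulated A549 lung adenocarcinoma cells; signal is phosphorylated S6 detected by cytoblot immunostaining with HRP secondary.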 Particulars: 5 h, higher = more signal.
For experiment [18], the target named is NADPH oxidase 2 (Homo sapiens) (UniProt P04839). The experiment is described as follows: compounds shifting NOX2 Amplex Red fluorescence – cell-based, HEK293-NOX2, PMA-stimulated, NOX inhibitor project, primary screen (AID 1159). Also: test concentration not given here. Conditions: 45 min, higher = more signal, called active from +8 up or from −8 down.
For experiment [19], the target named is NADPH oxidase 4 (Homo sapiens) (UniProt Q9NPH5). Briefly: compounds shifting NOX4 Amplex Red fluorescence – cell-based, HEK293-NOX4, tetracycline-induced, NOX inhibitor project, primary screen (AID 1160). Conditions: HEK293-NOX4, Amplex Red H2O2 fluorescence, 45 min; higher = more signal, called active from +8 up or from −8 down.
In experiment [20] the target is NADPH oxidase 5 (Homo sapiens) (UniProt Q96PH1). The experiment is described as follows: compounds shifting NOX5 Amplex Red fluorescence – cell-based, HEK293-NOX5, NOX inhibitor project, primary screen (AID 1161). Conditions: HEK293-NOX5, ionomycin, 45 min, higher = more signal.

The source made the active and inactive calls. Unless noted, no rule for the calls is given here.

In PubChem BioAssay one finds composite z-score and z-score data, which are given here for four compounds.

Sequence of NADPH oxidase 4 (Homo sapiens) (Q9NPH5 whole entry, looked up): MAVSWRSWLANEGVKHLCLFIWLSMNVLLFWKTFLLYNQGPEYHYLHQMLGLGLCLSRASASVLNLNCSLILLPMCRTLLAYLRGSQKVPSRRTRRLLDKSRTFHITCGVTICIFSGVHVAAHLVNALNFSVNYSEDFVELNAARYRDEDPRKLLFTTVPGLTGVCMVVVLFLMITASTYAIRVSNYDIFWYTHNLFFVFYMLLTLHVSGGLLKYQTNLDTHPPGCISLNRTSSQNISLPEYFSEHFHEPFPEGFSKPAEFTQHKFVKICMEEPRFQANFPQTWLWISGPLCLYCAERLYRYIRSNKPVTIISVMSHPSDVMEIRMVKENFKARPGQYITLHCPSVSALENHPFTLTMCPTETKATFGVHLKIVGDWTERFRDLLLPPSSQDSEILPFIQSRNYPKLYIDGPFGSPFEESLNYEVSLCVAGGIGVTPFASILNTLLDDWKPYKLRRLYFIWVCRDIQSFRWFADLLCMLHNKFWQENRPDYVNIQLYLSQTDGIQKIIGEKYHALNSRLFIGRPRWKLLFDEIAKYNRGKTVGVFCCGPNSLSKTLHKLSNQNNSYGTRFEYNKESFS
Sequence of NADPH oxidase 5 (Homo sapiens) (Q96PH1 whole entry, looked up): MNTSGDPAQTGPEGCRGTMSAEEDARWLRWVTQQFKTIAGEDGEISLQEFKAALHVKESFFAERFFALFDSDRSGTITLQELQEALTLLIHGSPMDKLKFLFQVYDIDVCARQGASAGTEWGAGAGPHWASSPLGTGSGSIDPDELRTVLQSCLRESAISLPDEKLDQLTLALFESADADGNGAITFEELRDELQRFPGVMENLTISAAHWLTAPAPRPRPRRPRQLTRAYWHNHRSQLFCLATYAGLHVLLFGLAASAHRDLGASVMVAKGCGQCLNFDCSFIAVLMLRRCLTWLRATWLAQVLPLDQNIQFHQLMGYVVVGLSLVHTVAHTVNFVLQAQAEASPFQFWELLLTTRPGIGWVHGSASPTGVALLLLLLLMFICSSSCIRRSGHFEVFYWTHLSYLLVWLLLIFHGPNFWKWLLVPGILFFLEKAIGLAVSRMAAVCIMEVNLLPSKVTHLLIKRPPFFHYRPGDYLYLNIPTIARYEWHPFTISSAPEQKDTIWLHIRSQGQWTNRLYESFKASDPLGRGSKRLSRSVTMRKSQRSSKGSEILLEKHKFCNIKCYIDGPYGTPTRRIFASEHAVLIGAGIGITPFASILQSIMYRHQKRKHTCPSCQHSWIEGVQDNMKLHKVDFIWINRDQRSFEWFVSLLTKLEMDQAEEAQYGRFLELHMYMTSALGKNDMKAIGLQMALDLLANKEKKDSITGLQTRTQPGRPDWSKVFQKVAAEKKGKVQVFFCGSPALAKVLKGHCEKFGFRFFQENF
Sequence of Torsin-1A (Homo sapiens) (O14656 whole entry, looked up): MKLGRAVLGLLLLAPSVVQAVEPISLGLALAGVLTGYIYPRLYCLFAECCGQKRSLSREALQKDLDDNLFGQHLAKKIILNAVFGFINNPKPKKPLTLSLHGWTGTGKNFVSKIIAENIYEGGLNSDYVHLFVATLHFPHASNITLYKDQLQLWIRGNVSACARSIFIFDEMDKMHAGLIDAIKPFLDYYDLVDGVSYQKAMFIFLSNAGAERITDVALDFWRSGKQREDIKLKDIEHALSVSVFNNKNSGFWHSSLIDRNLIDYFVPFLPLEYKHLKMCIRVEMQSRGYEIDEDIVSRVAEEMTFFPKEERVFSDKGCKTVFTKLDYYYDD
Sequence of NADPH oxidase 2 (Homo sapiens) (P04839 whole entry, looked up): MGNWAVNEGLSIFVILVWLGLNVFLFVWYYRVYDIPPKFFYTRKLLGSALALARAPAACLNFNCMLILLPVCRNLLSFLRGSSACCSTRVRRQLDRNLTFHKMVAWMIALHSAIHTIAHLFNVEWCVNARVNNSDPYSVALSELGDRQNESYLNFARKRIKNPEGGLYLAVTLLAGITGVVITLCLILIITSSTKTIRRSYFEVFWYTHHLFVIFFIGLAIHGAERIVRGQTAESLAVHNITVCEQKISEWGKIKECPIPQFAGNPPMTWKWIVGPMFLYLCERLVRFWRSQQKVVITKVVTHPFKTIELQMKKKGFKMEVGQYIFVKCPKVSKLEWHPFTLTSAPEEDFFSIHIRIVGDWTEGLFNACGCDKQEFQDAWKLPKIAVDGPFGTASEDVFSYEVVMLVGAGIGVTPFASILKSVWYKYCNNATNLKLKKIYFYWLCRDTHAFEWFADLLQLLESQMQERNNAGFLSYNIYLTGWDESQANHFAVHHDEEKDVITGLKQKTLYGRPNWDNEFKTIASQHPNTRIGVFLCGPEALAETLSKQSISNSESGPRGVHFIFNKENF
Sequence of Streptavidin (Streptomyces avidinii) (P22629 whole entry, looked up): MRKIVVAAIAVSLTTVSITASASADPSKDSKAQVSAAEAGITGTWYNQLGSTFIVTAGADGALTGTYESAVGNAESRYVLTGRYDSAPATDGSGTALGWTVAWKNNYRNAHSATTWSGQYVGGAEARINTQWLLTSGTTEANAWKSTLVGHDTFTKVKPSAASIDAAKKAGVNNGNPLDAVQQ

For the compound `[N-]=[N+]=NCc1ccccc1[C@@H]1OC(c2ccc(OCCCO)cc2)=N[C@]1(Cc1ccccc1)C(=O)N1CCOCC1`, the composite z-score in experiment [1] worked out at 0.599; in experiment [6] it was 1.66; in experiment [7], 0.618; with Torsin-1A (Homo sapiens) [8], 3.2; with Torsin-1A (Homo sapiens) [9], 3.32; in [10], 0.0283. Moreover, the composite z-score in experiment [12] amounted to 0.904. For the same compound, the z-score in experiment [2] was -3.55 (inactive); in [3] it was 0.369 (inactive); in [4], -0.0017 (inactive); in experiment [5], 0.531 (inactive); in experiment [11], 0.854 (inactive); in [13] it was 16.7 (active). For the same compound, the z-score in experiment [14] is 2.9 (inactive); in experiment [15] it was 2.49 (inactive); in experiment [16] it was 1.01 (inactive); in experiment [17] it was 0.131; in [18], -1.85 (inactive); in experiment [19], -0.253 (inactive). Moreover, the z-score in experiment [20] is -1.21.

Turning to `CC(C)CON=C1C[C@@H](O)[C@@H](O)[C@@H]2[C@@H]3C(=O)N(C[C@@H]4CCCO4)C(=O)[C@@H]3CC[C@H]12`, the composite z-score in experiment [1] is -0.0313; in experiment [6], -0.23; in [7] it was -0.128; with Torsin-1A (Homo sapiens) [8], 0.0672; with Torsin-1A (Homo sapiens) [9], 1.49; in [10] it was 0.819. The same compound had a composite z-score in [12] of -0.0559. Besides, the z-score in [2] was -1.36 (inactive); in [3], 1.34 (inactive); in [4], -1.02 (inactive); in experiment [5], -0.296 (inactive); in [11], 0.165 (inactive); in [13] it was 0.0811 (inactive). In addition, the z-score was 0.449 (inactive) in [14]; -0.425 (inactive) in experiment [15]; -0.0131 (inactive) in experiment [16]; -0.383 in experiment [17]; 0.202 (inactive) in experiment [18]; 0.313 (inactive) in experiment [19]. Further, the z-score in experiment [20] is -0.61.

Regarding `O=C1[C@H]2[C@H]3[C@H](O)[C@H](O)CC(=NO[C@@H]4O[C@H](CO)[C@@H](O)[C@H](O)[C@H]4O)[C@H]3CC[C@H]2C(=O)N1Cc1ccccc1`, the composite z-score in experiment [1] is 0.927; in experiment [6], 0.001; in [7] it was -0.0736; with Torsin-1A (Homo sapiens) [8] it was 0.717; with Torsin-1A (Homo sapiens) [9] it was 0.0309; in experiment [10], 0.439. In [12], this compound had a composite z-score of 0.0068. The z-score in experiment [2] was -0.871 (inactive); in experiment [3], 0.641 (inactive); in [4] it was -0.474 (inactive); in experiment [5], -0.0615 (inactive); in experiment [11], -0.906 (inactive); in experiment [13] it was 5.53 (inactive). The z-score in experiment [14] was 0.117 (inactive); in experiment [15] it was -0.19 (inactive); in experiment [16], -0.801 (inactive); in [17], 0.705; in experiment [18] it was -2.63 (inactive); in experiment [19], 0.587 (inactive). For the same compound, the z-score in experiment [20] came out at 0.353.

As to `CCOC(=O)NN=C1C[C@@H](O)[C@@H](O)[C@@H]2[C@@H]3C(=O)N(CC)C(=O)[C@@H]3CC[C@@H]12`, the composite z-score in experiment [1] was -0.0087; in experiment [6], -0.124; in [7], -0.324; with Torsin-1A (Homo sapiens) [8], 0.0252; with Torsin-1A (Homo sapiens) [9] it was -0.0727; in [10], 0.784. The composite z-score in experiment [12] stood at 0.0053. Further, the z-score in experiment [2] is 0.225 (inactive); in [3], -0.0164 (inactive); in experiment [4], -0.205 (inactive); in experiment [5] it was 0.104 (inactive); in experiment [11], -0.562 (inactive); in experiment [13], -0.485 (inactive). Moreover, the z-score was -0.246 (inactive) in experiment [14]; -0.493 (inactive) in experiment [15]; -0.336 (inactive) in experiment [16]; 0.123 in experiment [17]; -1.43 (inactive) in experiment [18]; 0.0593 (inactive) in [19]. Further, the z-score in [20] was -0.641.
